Assay [1] concerns the target Homeodomain-interacting protein kinase 3 (Homo sapiens) (UniProt Q9H422). Conditions: at 10 µM; call rule not given here.
The target of assay [2] is T1, Serine/threonine-protein kinase haspin (Homo sapiens) (UniProt Q8TF76).
T1 sequence (whole entry): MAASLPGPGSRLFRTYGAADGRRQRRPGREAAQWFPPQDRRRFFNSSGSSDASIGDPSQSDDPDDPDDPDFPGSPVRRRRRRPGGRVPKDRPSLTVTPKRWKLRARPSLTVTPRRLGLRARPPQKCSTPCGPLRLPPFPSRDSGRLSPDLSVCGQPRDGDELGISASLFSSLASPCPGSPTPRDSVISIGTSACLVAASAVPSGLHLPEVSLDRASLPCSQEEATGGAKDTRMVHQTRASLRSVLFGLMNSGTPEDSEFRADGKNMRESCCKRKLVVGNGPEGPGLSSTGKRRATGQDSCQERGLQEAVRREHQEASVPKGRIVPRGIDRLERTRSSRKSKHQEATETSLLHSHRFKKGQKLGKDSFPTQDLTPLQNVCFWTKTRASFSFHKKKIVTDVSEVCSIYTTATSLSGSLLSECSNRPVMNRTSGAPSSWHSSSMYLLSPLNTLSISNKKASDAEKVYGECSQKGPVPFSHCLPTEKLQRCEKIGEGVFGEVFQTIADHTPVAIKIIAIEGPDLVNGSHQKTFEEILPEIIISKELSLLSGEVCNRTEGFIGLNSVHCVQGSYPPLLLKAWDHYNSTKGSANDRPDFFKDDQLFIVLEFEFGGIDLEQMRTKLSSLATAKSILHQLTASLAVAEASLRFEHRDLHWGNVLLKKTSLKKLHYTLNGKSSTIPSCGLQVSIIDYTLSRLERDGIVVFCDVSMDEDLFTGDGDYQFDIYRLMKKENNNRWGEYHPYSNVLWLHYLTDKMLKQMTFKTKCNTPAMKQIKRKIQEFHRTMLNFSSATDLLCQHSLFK
Conditions: at 1 µM.

For assay [3], the target named is T1, Serine/threonine-protein kinase haspin (Homo sapiens). Conditions: at 10 µM.
The target of assay [4] is Tyrosine-protein kinase HCK (Homo sapiens) (UniProt P08631). Conditions: at 1 µM.
Chain of Tyrosine-protein kinase HCK (Homo sapiens) (P08631 2-526 limits assumed): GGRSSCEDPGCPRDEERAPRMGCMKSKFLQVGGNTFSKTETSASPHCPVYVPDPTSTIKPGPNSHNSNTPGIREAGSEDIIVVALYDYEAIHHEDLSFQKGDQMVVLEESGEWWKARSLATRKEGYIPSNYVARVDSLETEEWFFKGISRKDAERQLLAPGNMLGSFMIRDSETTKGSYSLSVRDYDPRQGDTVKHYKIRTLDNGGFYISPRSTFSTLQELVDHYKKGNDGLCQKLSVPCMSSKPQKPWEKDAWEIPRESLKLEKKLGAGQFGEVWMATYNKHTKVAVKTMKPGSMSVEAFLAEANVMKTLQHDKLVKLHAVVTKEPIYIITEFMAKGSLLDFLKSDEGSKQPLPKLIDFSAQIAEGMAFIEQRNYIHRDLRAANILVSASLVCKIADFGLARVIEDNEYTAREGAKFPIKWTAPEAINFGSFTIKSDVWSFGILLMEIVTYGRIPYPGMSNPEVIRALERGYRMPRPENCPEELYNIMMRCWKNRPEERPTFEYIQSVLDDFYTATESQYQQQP
Assay [5] has the same target. Conditions: at 10 µM.
For assay [6] the target is unchanged. The following applies: at 1 µM. This is another data set of the same source.
The target is the same in assay [7]. The following applies: at 10 µM. This is another data set of the same source.
Assay [8] addresses Insulin-like growth factor 1 receptor (Homo sapiens) (UniProt P08069). The following applies: at 1 µM.
Assay [9] has the same target. The following applies: at 10 µM.
In assay [10] the target is T2, Protein kinase C zeta type (Homo sapiens) (UniProt Q05513).
T2 sequence (whole entry): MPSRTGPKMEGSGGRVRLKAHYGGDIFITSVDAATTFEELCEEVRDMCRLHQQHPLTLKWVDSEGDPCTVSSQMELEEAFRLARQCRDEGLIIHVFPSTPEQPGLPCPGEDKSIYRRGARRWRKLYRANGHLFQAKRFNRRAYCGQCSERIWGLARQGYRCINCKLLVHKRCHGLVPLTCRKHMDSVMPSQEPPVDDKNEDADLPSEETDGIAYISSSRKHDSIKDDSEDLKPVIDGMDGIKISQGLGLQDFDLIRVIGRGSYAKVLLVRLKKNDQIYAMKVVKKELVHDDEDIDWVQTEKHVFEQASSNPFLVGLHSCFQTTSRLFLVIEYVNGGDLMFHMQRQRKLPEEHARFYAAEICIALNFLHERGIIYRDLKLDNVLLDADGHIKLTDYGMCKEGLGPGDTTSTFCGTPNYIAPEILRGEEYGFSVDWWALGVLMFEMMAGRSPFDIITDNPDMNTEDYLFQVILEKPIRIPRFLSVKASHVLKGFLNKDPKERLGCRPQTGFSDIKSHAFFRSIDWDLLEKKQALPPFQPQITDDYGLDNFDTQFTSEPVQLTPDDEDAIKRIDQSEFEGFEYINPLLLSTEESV
Conditions: at 10 µM.

Assay [11] deals with Protein kinase C eta type (Homo sapiens) (UniProt P24723). The following applies: at 1 µM.
Chain of Protein kinase C eta type (Homo sapiens) (P24723 whole entry): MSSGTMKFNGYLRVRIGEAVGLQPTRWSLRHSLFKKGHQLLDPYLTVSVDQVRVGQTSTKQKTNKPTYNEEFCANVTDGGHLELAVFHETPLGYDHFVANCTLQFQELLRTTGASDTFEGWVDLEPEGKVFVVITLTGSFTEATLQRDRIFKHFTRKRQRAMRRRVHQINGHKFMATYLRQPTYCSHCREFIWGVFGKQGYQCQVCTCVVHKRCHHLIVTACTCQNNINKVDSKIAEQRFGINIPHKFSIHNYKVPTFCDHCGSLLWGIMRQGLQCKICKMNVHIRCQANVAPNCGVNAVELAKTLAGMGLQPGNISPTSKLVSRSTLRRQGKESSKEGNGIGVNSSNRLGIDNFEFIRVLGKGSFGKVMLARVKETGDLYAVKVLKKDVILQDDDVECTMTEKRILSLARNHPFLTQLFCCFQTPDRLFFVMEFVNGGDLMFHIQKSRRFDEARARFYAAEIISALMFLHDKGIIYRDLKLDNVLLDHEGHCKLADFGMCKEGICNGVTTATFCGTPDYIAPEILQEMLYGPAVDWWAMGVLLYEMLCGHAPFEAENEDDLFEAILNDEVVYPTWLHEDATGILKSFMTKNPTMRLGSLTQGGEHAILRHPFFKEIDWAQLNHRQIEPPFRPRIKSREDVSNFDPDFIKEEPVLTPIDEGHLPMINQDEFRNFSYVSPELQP
The target is the same in assay [12]. The following applies: at 10 µM.
The target of assay [13] is Protein kinase C theta type (Homo sapiens) (UniProt Q04759). The following applies: at 1 µM.
Chain of Protein kinase C theta type (Homo sapiens) (Q04759 whole entry, looked up): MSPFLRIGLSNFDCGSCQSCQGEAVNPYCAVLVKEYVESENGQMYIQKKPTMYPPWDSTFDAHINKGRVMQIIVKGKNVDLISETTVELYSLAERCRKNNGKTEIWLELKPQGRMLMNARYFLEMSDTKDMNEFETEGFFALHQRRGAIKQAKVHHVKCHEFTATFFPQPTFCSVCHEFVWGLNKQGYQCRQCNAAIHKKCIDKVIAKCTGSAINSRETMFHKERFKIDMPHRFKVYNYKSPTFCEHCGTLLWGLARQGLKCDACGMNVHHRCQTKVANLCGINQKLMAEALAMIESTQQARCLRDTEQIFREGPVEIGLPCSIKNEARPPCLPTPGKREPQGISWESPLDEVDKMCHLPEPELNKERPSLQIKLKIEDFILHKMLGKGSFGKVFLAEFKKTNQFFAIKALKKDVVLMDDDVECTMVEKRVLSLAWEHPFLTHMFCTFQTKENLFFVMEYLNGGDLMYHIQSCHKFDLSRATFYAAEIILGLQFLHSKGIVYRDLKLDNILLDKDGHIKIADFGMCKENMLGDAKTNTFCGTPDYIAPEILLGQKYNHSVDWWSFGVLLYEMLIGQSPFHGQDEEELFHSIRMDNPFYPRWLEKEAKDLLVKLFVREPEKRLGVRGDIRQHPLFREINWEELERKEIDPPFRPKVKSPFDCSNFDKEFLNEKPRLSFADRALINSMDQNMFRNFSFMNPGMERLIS
For assay [14] the target is unchanged. Conditions: at 10 µM.
Assay [15] has as its target T3, Protein kinase C iota type (Homo sapiens) (UniProt P41743).
T3 sequence (whole entry): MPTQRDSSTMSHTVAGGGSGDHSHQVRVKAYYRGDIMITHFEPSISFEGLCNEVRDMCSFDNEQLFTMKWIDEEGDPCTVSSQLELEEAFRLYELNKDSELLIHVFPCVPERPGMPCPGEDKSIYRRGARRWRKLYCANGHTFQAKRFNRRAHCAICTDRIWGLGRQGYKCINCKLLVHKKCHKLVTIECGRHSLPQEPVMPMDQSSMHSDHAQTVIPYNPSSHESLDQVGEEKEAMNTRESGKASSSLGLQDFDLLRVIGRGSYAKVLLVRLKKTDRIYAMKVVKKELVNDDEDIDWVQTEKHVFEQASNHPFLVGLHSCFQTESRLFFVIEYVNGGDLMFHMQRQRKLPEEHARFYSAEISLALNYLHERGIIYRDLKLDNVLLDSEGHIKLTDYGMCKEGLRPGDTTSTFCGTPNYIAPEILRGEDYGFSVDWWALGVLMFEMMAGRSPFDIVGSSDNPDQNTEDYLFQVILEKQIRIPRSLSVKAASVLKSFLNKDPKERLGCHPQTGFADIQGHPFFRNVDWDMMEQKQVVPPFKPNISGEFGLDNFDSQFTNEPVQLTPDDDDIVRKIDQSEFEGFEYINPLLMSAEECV
Conditions: at 1 µM.

For assay [16], the target named is T3, Protein kinase C iota type (Homo sapiens). Conditions: at 10 µM.
Assay [17] addresses T4, Serine/threonine-protein kinase D1 (Homo sapiens) (UniProt Q15139).
T4 sequence (whole entry): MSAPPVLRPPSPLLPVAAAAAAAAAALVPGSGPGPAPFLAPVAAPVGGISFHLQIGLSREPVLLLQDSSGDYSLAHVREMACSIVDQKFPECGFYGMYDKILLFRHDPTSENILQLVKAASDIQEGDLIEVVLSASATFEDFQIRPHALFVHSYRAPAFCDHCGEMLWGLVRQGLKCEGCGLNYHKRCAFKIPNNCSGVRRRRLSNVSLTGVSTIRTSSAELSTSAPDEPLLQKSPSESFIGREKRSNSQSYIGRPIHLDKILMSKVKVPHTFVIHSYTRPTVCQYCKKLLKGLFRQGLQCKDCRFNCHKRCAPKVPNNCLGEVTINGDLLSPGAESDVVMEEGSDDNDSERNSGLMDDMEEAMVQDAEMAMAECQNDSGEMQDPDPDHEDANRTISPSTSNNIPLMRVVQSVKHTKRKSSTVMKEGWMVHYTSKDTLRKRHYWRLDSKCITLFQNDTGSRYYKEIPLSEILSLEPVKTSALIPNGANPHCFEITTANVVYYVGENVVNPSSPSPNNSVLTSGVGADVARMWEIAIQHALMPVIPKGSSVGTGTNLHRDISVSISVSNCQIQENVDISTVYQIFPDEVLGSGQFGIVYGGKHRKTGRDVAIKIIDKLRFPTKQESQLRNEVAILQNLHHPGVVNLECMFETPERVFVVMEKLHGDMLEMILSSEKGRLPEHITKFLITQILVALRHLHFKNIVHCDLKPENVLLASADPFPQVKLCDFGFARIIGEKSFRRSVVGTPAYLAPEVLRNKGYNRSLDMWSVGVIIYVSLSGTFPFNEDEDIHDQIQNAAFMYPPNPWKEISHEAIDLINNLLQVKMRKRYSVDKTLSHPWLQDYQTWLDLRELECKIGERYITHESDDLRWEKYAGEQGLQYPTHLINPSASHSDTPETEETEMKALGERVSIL
The following applies: at 1 µM.

Assay [18] has as its target T5, Serine/threonine-protein kinase D2 (Homo sapiens) (UniProt Q9BZL6).
T5 sequence (whole entry): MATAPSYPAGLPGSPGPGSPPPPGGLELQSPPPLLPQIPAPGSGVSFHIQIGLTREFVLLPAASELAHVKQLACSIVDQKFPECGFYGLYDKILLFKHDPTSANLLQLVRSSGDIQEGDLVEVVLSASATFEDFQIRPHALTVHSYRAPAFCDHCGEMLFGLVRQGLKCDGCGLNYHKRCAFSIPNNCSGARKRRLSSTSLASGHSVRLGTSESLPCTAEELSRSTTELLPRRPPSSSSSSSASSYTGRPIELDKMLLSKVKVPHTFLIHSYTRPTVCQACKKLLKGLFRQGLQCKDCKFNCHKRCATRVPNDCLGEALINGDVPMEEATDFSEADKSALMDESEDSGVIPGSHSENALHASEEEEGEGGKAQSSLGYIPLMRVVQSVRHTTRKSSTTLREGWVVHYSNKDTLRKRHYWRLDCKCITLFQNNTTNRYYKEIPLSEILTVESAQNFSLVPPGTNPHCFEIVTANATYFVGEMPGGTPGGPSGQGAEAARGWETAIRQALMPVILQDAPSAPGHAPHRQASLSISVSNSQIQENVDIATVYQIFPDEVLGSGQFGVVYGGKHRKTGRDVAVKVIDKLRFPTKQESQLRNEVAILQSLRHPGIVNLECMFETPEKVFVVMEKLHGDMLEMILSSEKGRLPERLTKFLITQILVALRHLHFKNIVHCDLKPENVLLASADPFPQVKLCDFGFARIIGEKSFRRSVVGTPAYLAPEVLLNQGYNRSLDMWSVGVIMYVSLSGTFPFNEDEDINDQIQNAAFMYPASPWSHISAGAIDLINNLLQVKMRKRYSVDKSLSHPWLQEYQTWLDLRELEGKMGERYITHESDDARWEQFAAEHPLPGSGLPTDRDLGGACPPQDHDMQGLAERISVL
The following applies: at 1 µM.

The target in assay [19] is T5, Serine/threonine-protein kinase D2 (Homo sapiens). Conditions: at 10 µM.
For assay [20], the target named is T4, Serine/threonine-protein kinase D1 (Homo sapiens). Conditions: at 10 µM.

SMILES strings stand for the structures.

Chain of Insulin-like growth factor 1 receptor (Homo sapiens) (P08069 31-736 limits assumed): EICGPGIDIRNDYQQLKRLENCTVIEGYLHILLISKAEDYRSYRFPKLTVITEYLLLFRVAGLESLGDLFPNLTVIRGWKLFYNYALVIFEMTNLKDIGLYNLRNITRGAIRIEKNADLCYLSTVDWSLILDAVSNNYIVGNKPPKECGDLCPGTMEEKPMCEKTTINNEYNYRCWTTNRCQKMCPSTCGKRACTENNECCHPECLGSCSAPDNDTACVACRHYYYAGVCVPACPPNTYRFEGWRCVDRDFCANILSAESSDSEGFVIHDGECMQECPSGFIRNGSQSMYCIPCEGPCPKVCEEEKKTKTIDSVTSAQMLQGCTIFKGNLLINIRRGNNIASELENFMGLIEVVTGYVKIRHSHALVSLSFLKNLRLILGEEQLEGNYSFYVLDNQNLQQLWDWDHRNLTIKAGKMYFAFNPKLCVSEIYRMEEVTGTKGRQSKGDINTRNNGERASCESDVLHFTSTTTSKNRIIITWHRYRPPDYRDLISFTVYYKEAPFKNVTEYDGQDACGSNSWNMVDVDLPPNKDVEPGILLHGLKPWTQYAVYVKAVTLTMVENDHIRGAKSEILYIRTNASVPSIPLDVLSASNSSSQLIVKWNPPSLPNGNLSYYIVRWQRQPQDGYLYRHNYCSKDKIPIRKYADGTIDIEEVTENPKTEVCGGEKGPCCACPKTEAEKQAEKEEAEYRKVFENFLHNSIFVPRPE
Chain of Insulin-like growth factor 1 receptor (Homo sapiens) (P08069 741-1367 limits assumed): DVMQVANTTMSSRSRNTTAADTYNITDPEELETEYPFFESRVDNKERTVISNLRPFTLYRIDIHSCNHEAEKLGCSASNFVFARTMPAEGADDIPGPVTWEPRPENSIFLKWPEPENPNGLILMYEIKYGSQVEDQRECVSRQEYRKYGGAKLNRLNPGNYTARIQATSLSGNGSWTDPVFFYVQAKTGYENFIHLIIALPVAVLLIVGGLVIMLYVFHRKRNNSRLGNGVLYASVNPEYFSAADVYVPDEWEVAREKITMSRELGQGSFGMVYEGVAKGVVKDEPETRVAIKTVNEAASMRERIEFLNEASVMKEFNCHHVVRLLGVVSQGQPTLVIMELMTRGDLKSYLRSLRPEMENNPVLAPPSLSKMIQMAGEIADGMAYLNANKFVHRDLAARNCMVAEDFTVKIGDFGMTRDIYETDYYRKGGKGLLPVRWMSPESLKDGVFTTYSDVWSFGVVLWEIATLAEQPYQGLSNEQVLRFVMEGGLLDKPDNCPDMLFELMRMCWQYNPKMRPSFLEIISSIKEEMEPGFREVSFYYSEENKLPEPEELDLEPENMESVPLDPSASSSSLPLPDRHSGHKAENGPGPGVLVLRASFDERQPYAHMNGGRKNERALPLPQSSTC
Chain of Homeodomain-interacting protein kinase 3 (Homo sapiens) (Q9H422 whole entry, looked up): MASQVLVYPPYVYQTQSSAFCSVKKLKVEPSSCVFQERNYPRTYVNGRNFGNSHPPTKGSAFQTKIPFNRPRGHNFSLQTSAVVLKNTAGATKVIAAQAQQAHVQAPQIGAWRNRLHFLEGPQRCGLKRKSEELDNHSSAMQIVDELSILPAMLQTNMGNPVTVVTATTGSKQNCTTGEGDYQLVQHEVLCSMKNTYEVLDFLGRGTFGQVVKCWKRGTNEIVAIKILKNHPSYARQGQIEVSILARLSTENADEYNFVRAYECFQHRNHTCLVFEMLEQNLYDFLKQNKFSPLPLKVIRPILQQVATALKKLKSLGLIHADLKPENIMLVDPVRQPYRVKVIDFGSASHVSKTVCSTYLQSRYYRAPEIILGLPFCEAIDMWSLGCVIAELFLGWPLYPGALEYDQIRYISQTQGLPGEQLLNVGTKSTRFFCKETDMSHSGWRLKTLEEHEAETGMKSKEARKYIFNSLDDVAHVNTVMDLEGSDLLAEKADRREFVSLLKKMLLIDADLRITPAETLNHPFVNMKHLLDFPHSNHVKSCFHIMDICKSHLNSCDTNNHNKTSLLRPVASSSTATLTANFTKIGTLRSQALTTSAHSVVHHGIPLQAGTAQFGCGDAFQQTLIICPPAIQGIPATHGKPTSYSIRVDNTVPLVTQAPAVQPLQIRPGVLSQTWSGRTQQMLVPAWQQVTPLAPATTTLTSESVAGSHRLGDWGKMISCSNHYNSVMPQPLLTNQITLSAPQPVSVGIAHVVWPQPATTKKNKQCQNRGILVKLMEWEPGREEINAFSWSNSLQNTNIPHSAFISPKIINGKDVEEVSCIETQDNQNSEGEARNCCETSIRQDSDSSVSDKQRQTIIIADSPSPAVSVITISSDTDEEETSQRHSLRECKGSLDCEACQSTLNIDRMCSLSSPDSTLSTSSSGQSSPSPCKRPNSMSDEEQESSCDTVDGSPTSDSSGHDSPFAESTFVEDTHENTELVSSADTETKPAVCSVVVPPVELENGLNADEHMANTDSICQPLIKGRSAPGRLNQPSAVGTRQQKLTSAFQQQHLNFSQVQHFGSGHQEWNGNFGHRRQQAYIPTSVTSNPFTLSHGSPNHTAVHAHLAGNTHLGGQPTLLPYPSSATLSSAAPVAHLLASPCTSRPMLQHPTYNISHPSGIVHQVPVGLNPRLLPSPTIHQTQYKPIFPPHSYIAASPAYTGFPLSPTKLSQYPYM

Take `CC(=O)O/N=C1\C(=C2\C(=O)Nc3cc(Br)ccc32)Nc2ccccc21`: the residual activity in assay [1] amounted to 76%; in [2] it was 93%; in assay [3], 74%; in assay [4], 22%; in [5], 9%; in [6], 3%. Further, the residual activity is -1% in [7]; 142% in assay [8]; 110% in assay [9]; 95% in [10]; 101% in assay [11]; 106% in assay [12]. The residual activity is 97% in assay [13]; 96% in assay [14]; 104% (inactive) in [15]; 103% in assay [16]; 85% in assay [17]; 104% in [18]. In assay [19], the residual activity was found to be 102%.

Consider `O=C1Nc2ccc(Br)cc2/C1=C\c1cc2c([nH]1)CCCC2`, for which the residual activity in assay [1] was determined as 76%; in assay [4], 59%; in [5], 52%; in assay [9], 128%; in assay [10] it was 102%; in assay [11], 102%. Besides, the residual activity in [12] was 73%; in assay [13] it was 100%; in assay [14] it was 99%; in assay [15] it was 84% (inactive); in assay [16], 78%; in assay [19] it was 106%.

On to `O=C1NC(=O)c2c1c1c3ccccc3[nH]c1c1[nH]c3cc(Br)ccc3c21`, for which the residual activity amounted to 89% in assay [1]; 99% in assay [2]; 72% in assay [3]; 69% in [4]; 56% in assay [5]; 97% in [6]. Further, the residual activity in assay [7] worked out at 78%; in assay [8] it was 87%; in [9] it was 91%; in assay [10], 88%; in assay [11], 72%; in assay [12], 89%. For the same compound, the residual activity in [13] was 80%; in assay [14] it was 91%; in assay [15] it was 102% (inactive); in assay [17] it was 111%; in assay [20], 72%; in assay [18], 103%. Further, the residual activity in assay [19] was determined as 90%.

Regarding `Oc1ccc(Nc2nc(-c3ccc(Cl)cc3)cs2)cc1`, the residual activity in assay [1] is 85%; in [2], 88%; in [3], 84%; in [4], 89%; in [5], 69%; in assay [6] it was 97%. The residual activity turned out to be 86% in assay [7]; 120% in assay [8]; 101% in [9]; 87% in [10]; 78% in [11]; 79% in [12]. In addition, the residual activity in [13] is 100%; in assay [14] it was 114%; in [15], 109% (inactive); in [16] it was 103%; in assay [17], 94%; in assay [20], 100%. In addition, the residual activity in [18] turned out to be 106%; in assay [19], 93%.

The record behind these values is ChEMBL document CHEMBL2218924, “A broad activity screen in support of a chemogenomic map for kinase signalling research and drug discovery” (Biochem J, 2013).
